# Screening data (PubChem)
# AmpC inh detg: qHTS Inhibitors of AmpC Beta-Lactamase (assay with detergent); P00811; AmpC hydrolysis of nitrocefin, absorbance 480 nm, 0.01% Triton; Potency, µM (titrated, usually from 114 µM), without a hit: at the highest dose activity change, negative = inhibition, most hits filed as inhibitors; 370,000 compounds, 0.041% hits;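 note: 0% = no-compound wells and -100% = no-enzyme wells; nearly all actives have a fitted effect of over 25% in size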
#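 20 mM phosphate pH 7.0 + 0.01% (detergent screen) or 0.0001% Triton X-100; 5.3 nM AmpC reagent; cpd preinc 15 min RT; nitrocefin (800 uM stock) to start; A480 q20 s × 4 min; Activity was normalised to no-enzyme and no-compound control wells.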
# AmpC no deterg: qHTS Inhibitors of AmpC Beta-Lactamase (assay without detergent); AmpC nitrocefin hydrolysis, absorbance 480 nm, 0.0001% Triton; Potency, µM (doses to about 57.1 µM), for inactives: top-dose activity change, negative = inhibition, actives largely listed as inhibitors; 330,000 compounds, 0.52% hits; AID 485341, 2010;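 note: plate controls were no compound for no effect and no enzyme for full effect; nearly all actives have a fitted effect of over 20% in size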
#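 20 mM phosphate pH 7.0 + 0.01% (detergent screen) or 0.0001% Triton X-100; 5.3 nM AmpC reagent; cpd preinc 15 min RT; nitrocefin (800 uM stock) to start; A480 q20 s × 4 min; Activity was normalised to no-enzyme and no-compound control wells.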
# FBPA Giardia inh: qHTS Assay for Inhibitors of Fructose-1,6-bisphosphate Aldolase from Giardia Lamblia. A8B2U2. 290,000 compounds, 0.71% hits. AID 2451, 2010. purified Giardia FBPA. Potency, µM (doses to about 59.6 µM), for the others: top-dose activity, negative = inhibition, usual class: inhibitors; note: % is set by controls: 0 for no effect and ±100 for the full control effect; nearly all actives have a fitted effect of over 55% in size
# Target sequence (A8B2U2 whole entry, looked up): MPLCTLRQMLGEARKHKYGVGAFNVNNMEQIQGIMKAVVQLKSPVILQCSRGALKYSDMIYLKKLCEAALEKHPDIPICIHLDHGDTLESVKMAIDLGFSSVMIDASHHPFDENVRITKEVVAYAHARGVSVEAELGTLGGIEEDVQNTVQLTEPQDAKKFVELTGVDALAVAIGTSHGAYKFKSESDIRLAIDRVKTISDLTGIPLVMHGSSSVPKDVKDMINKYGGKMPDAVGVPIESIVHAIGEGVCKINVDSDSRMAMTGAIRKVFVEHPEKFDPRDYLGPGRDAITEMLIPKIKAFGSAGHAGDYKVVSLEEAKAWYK
#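 40 nM FBPA preincubated 10 min at RT with compound (up to 57.5 uM final), then substrate plus GAPDH/TPI/NAD/arsenate coupling and diaphorase/resazurin added. Fluorescence read after 20 min at RT, 525/598 nm.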
# SARS PLpro yeast: qHTS of Yeast-based Assay for SARS-CoV PLP; 330,000 compounds, 0.19% hits; Potency, µM (titrated, usually from 32.9 µM), inactives show at the highest dose activity, positive = growth rescue, actives largely listed as activators; S. cerevisiae expressing SARS-CoV PLpro, growth rescue; calls by dose curve; note: 0% is about no effect; nearly all actives have a fitted effect of over 55% in size
# The depositor's hits bear a star; u = inconclusive; x = not tested or not shown; [ ] = remark or other dose. Only some compounds are listed: those with a hit (about 1.1% of all), similar ones and a draw of the others. Unless noted, calls come from the whole dose curve; as a rule, active = well fitted curve in the direction sought with a large enough effect; inconclusive = small, poorly fitted or top-dose-only effect, or another doubt; inactive = no such curve, though single readings can be large; an effect the other way counts as inactive or inconclusive. Potency is the fitted concentration of half-maximal effect.
SMILES,AmpC inh detg,AmpC no deterg,FBPA Giardia inh,SARS PLpro yeast
CCC[C@@H]1NC(=O)[C@@H](NC(C)=O)CSSC[C@@H](C(N)=O)NC(=O)CNC(=O)[C@H](Cc2c[nH]c3ccccc23)NC(=O)[C@H](CCCN=C(N)N)NC(=O)[C@H](Cc2ccc3ccccc3c2)NC(=O)[C@H](Cc2cnc[nH]2)NC(=O)[C@H](CCCN=C(N)N)NC1=O,x,x,5%,x
CCc1ccccc1NC(=O)CSc1n[nH]c(-c2cccnc2)n1,-7%,-11%,-10%,1%
Nc1ncnc2c1nc(Sc1ccc(Cl)cc1)n2[C@H]1O[C@@H]2COP(=O)(O)O[C@H]2[C@@H]1O,x,x,-1%,x
Cc1cc(O)c(C(=O)/C=C/c2cccc([N+](=O)[O-])c2)c(=O)o1,1%,14µM*,-7%,2%
Cn1c(=O)c(CCc2ccccc2)nc2cnc(N3CCNCC3)nc21,x,x,10%,x
CCOc1cc2c3c(c1)C1(C(=O)N3C(C)(C)CC2C)C(C#N)=C(N)N2C(=C1C#N)Nc1ccccc12 (configuration not stated),1%,13µM*,u,-11%
Cc1cc(NC(=O)c2coc(=O)c(Br)c2)ccc1C(C)C,8%,16µM*,-13%,-3%
CCn1c(=NC(=O)c2ccco2)sc2cccc(F)c21,u,3.5µM*,-18%,-11%
O=C(COC(=O)C1CC(=O)N(c2ccccc2)C1)c1ccccc1 (configuration not stated),u,1.4µM*,5%,-12%
O=S(=O)(NCCNC/C=C/c1ccc(Br)cc1)c1cccc2cnccc12,x,x,-4%,x
O=C1c2ccccc2C(=O)N1/N=C/c1ccc(O)c(O)c1O,-1%,-50%,7.9µM*,u
Cc1ccc(C)c(N(CC(=O)N/N=C/c2ccc(-c3ccc([N+](=O)[O-])cc3)o2)S(=O)(=O)c2ccccc2)c1,0%,-22%,5%,-2%
Cc1ccc(C(=O)O)cc1Nc1nc2ccccc2n2nnnc12,-1%,x,x,x
COc1cccc(/C=N/Nc2nnc(C)n2N)c1O,1%,-16%,-11%,-5%
COc1cccc(C2CC(c3c(Cl)cccc3Cl)n3nc(N)nc3N2)c1 (configuration not stated),u,5.6µM*,-1%,-2%
O=C(/C=C/c1ccc(Br)o1)NCc1ccccc1,-6%,-27%,-26%,0%
CSCC[C@H](NC(=O)[C@H](CC(C)C)NC(=O)CNC(=O)[C@H](Cc1ccccc1)NC(=O)[C@H](Cc1ccccc1)NC(=O)[C@H](CCC(N)=O)NC(=O)[C@H](CCC(N)=O)NC(=O)[C@@H]1CCCN1C(=O)[C@H](CCCCN)NC(=O)[C@@H]1CCCN1C(=O)[C@@H](N)CCCN=C(N)N)C(N)=O,x,x,1%,x
C[n+]1cccc2cccc([O-])c21,-6%,-7%,0.45µM*,-1%
CCCS(=O)(=O)c1c(S(=O)(=O)CCC)c2cc(C(C)(C)C)ccn2c1C(=O)c1ccccc1,-1%,x,x,x
C=CCOC(=O)N[C@H](/C(C(=O)OC)=C(\C)NCc1ccccc1)c1cccc(C(F)(F)F)c1,x,x,1%,x
O=C(Nc1ccccc1)c1cc2ccccc2c(=O)s1,89µM*,-19%,3%,-26%
COc1cc(N)c(Cl)cc1C(=O)OCC(=O)Nc1cccnc1Cl,u,35µM*,x,-1%
COC(=O)C1=C(C(=O)OC)[C@@H]2N(C)c3ccccc3[C@@]23C[C@@H](C(=O)OC)N(S(=O)(=O)c2ccc(C)cc2)C3=N1,x,x,5%[12.9 µM],x
O=C(Nc1nc(-c2ccccc2)cs1)Nc1ccc(F)cc1F,-2%,20µM*,-1%,-13%
COc1ccc(Cl)cc1NC(=O)Cn1nc(Cc2ccncc2)c2ccccc2c1=O,7%,x,x,x
SMILES,AmpC inh detg,AmpC no deterg,FBPA Giardia inh,SARS PLpro yeast
COc1cccc(Cn2c(=O)c(-c3cc(F)cc(F)c3)nc3cnc(N4CCNCC4)nc32)c1,x,x,6%,x
Cc1ccc(C2C(/C=C3/SC(=S)NC3=O)=C(c3cccs3)Oc3ccccc32)cc1 (configuration not stated),7%,6.3µM*,9%,-9%
COc1ccc(/C=N/NC(=O)c2ccccc2OCc2ccccc2)c(OC)c1,-1%,-28%,-6%,-11%
CN(CC(=O)Nc1cccc(F)c1)S(=O)(=O)c1ccc2c(c1)n(C)c(=O)c(=O)n2C,8%,x,x,x
CCOC(=O)C1=C(C)N(c2ccccc2)C(=O)/C1=C\c1ccc(O)c(OC)c1,1%,-10%,18µM*,1%
O=C1C(=O)c2ccc(-c3ccccc3)cc2-c2ccccc21,-7%,-24%,0.28µM*,-78%
COc1cc(C2CC(=O)N3CN(c4ccccc4C)CSC3=C2C#N)cc(OC)c1OC (configuration not stated),-6%,29%,4.5µM*,u
COc1cccc(C(=O)NCCS(=O)(=O)NCc2ccc3c(c2)OCO3)c1,u,35µM*,x,-3%
C=C1CC[C@H](O)C/C1=C/C=C1\CCC[C@]2(C)[C@@H]([C@H](C)CCCC(C)(C)O)CC[C@@H]12,x,x,-1%,x
CCOc1ccc(NC(=O)c2ccc3nc(Cc4ccccc4)oc3c2)cc1,6%,x,x,x
CCOC(=O)c1ccc(NC(=O)c2ccc(NS(C)(=O)=O)cc2)cc1,u,-42%,5%,-2%
O=C1C2=CC[C@H]3C(=O)N(C[C@@H]4CCCO4)C(=O)[C@@H]3[C@@H]2[C@H](O)[C@@H]2O[C@H]12,x,x,-5%[12.9 µM],x
Cc1nnc(-c2ccccc2)c(=O)n1/N=C/c1c(O)ccc2ccccc12,-7%,-23%,6%,3.2µM*
Cc1ccc(OCCC(=O)OCC(=O)NC(=O)NC2CCCC2)cc1,-15%,35µM*,x,-9%
O=S(=O)(Nc1cccc(-c2nc3cccnc3s2)c1)c1ccc2c(c1)OCCO2,u,3.2µM*,13%,-5%
CNC(=S)N/N=C(\C)c1ccc(Cl)s1,0%,-4%,6%,u
COCc1nnc(SCC(=O)NC(C)c2ccccc2)n1-c1ccccc1 (configuration not stated),-2%,0.4µM*,0%,-2%
Cc1ccc2nc(NC(=O)c3ccc(S(=O)(=O)N4CCC(C)CC4)cc3)sc2c1,18%,x,x,x
COc1ccc(CNc2ccc3cc(S(=O)(=O)N4CCCCC4)ccc3n2)cc1,0%,x,x,x
COc1ccc(-n2nnnc2SCC(=O)N2CCOCC2)cc1,u,0.89µM*,1%,-3%
O=C(NC(NC(=S)Nc1ccc(Cl)cc1)C(Cl)(Cl)Cl)c1ccco1 (configuration not stated),-7%,u,-1%,-10%
CCCc1cc(-c2n[nH]c(=S)n2C(C)c2ccccc2)cs1 (configuration not stated),-3%,-31%,0%,22µM*
COc1ccc(Br)cc1C1CC(=O)N2CN(C)CSC2=C1C#N (configuration not stated),u,-28%,u,0%
Cc1cccc(CNC(=O)C2CCN(S(=O)(=O)c3ccc4c(c3)CCCN4C(=O)C3CCC3)CC2)c1,3%,x,x,x
COc1cccc(CS(=O)(=O)c2nnnn2-c2ccccc2)c1,x,x,-6%,x
COc1ccccc1C(=O)NC(=S)/C=C1/N(C)c2ccccc2C1(C)C,-7%,0%,-18%,-4%
